From PubChem BioAssay
For some of these results: Potency and affinity values are given separately. Activity calls are given as the source filed them. Unless noted, no rule for the calls is given here.

Tests used:
[1] = antimalarial activity against Dd2 strain (AID 2302;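 active = growth inhibition above 50% at the single 2 µM test dose, taken to imply half-maximal potency below 2 µM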;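 also: 0% = DMSO untreated growth and 100% = chloroquine plus artemisinin killed control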); conditions: P. falciparum Dd2 in RBCs, LDH growth readout, 72 h; at 2 µM; hits give high values
[2] = human hepatoma cell viability loss – ATP luminescence, cytotoxicity control for P. falciparum antimalarial project, primary screen (AID 2303;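 active = inhibition above 50%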;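 also: 0% = DMSO wells and 100% = digitonin-killed cells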); conditions: HepG2 viability, 24-48 h, at 10 µM, hits give high values
[3] = molecular target: L-lactate dehydrogenase (Plasmodium falciparum (isolate CDC / Honduras)) (UniProt Q27743); test: PfLDH activity inhibition – cell lysate, 3D7 strain, counter-screen for P. falciparum growth inhibition project (AID 2304);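 also: 0% = vehicle and 100% = reference inhibitor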; conditions: P. falciparum 3D7 crude extract, LDH APAD/NBT absorbance; at 2 µM; hits give high values
[4] = inhibition of 3D7 malaria parasite growth – strain 3D7 (AID 2306);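 also: 0% = DMSO wells and 100% = chloroquine plus artemisinin control wells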; conditions: P. falciparum 3D7 erythrocytic growth, LDH absorbance, 72 h; at 2 µM; hits give high values
[5] = molecular target: Calcium-dependent protein kinase 1 (Plasmodium falciparum (isolate 3D7)) (UniProt P62344); test: PfCDPK1 kinase inhibitors, biochemical, TCAMS library (AID 1159585; cut-off not given, nearly all actives have IC50 up to about 0.98 µM;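 also: inhibitors leave more ATP so luminescence rises with inhibition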); conditions: recombinant PfCDPK1, Kinase-Glo ATP depletion luminescence
[6] = molecular target: Plasmodium falciparum protein kinase 6 (PK6, PF3D7_1337100) (UniProt Q8IDW1); test: PfPK6 kinase inhibitors, biochemical, TCAMS library (AID 1159586); conditions: recombinant PfPK6, Kinase-Glo ATP depletion luminescence
[7] = molecular target: Protein kinase 7 (PK7), Plasmodium falciparum 3D7 (PF3D7_0213400) (UniProt Q7YTF7); test: inhibition of Plasmodium PK7 catalytic activity – biochemical, TCAMS antimalarial set, Kinase-Glo luminescence (AID 1159587); conditions: recombinant PfPK7, Kinase-Glo ATP depletion luminescence
[8] = molecular target: Calcium-dependent protein kinase 4 (Plasmodium falciparum (isolate 3D7)) (UniProt Q8IBS5); test: PfCDPK4 kinase inhibitors, biochemical, TCAMS library (AID 1159588; cut-off not given, nearly all actives have IC50 up to about 0.91 µM); conditions: recombinant PfCDPK4, Kinase-Glo ATP depletion luminescence
Calcium-dependent protein kinase 4 (Plasmodium falciparum (isolate 3D7)), sequence (Q8IBS5 whole entry, looked up): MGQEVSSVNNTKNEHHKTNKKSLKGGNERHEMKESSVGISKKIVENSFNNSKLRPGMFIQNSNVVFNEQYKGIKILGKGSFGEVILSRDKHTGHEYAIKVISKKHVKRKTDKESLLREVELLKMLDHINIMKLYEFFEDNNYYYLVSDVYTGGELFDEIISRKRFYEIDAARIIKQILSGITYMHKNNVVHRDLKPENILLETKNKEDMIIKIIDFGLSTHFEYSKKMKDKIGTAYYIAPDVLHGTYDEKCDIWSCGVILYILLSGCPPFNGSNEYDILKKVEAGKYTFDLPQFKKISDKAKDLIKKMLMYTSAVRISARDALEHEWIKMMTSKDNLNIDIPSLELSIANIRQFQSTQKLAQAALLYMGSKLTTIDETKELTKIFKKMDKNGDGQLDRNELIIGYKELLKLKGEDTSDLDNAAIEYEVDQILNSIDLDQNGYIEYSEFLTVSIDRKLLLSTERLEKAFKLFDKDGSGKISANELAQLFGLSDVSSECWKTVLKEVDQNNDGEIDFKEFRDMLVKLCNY

L-lactate dehydrogenase (Plasmodium falciparum (isolate CDC / Honduras)), sequence (Q27743 whole entry, looked up): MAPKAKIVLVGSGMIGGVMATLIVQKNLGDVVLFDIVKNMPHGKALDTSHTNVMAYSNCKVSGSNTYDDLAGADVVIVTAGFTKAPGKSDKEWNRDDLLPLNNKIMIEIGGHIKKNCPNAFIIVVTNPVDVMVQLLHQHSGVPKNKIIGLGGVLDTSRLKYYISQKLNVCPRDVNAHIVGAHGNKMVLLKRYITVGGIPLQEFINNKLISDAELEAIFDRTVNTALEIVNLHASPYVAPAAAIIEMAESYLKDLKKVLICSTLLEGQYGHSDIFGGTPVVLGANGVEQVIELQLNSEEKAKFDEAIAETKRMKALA
Protein kinase 7 (PK7), Plasmodium falciparum 3D7 (PF3D7_0213400), sequence (Q7YTF7 1-343): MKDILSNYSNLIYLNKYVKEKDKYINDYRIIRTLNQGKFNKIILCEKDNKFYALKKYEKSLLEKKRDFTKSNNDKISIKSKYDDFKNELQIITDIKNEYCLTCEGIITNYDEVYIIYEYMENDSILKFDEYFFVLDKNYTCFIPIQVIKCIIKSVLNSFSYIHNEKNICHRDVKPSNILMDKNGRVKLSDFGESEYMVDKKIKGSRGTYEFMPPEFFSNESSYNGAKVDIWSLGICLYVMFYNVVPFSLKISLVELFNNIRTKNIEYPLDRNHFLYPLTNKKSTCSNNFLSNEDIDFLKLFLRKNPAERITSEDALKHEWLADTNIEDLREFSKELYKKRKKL
Calcium-dependent protein kinase 1 (Plasmodium falciparum (isolate 3D7)), sequence (P62344 whole entry, looked up): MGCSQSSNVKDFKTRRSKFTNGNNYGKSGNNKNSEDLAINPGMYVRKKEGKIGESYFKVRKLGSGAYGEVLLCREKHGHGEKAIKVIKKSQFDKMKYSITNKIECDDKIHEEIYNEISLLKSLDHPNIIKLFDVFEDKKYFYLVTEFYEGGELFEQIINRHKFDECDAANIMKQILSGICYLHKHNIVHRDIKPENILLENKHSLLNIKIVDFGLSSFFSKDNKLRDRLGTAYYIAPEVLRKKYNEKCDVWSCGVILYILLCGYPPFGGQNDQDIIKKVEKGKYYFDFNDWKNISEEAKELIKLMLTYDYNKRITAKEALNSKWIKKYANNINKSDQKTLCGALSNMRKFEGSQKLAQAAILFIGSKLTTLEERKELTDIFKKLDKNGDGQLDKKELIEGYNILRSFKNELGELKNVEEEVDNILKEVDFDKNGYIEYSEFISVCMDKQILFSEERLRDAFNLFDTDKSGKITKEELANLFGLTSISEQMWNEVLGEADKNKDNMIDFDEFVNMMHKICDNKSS
Plasmodium falciparum protein kinase 6 (PK6, PF3D7_1337100), sequence (Q8IDW1 1-305): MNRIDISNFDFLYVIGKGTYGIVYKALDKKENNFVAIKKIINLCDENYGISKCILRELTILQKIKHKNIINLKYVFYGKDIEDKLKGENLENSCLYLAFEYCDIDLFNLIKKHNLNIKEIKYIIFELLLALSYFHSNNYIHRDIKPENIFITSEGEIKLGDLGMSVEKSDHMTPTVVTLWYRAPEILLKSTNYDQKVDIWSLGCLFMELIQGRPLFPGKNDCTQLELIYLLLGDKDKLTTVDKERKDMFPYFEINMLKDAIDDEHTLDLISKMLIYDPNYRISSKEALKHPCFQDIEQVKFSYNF

COc1ccc(CCn2c(=N)c(C(=O)NC3CCCC3)cc3c(=O)n4ccccc4nc32)cc1
active: growth inhibition [4] 99%
inactive: growth inhibition [1] 34% | inhibition [2] 11% | inhibition [3] 1% | outcome [5] | outcome [6] | outcome [7] | outcome [8]

COc1ccc(-c2nc3ccc(C)nc3nc2-c2ccc(OC)cc2)cc1
active: growth inhibition [4] 91%
inactive: growth inhibition [1] -2% | inhibition [2] 4% | inhibition [3] 4% | outcome [5] | outcome [6] | outcome [7] | outcome [8]

CCc1cn2c3c(cc(C(=O)N[C@@H](Cc4cccc(Cl)c4)[C@H](O)CNC4CC4)cc13)N(C)S(=O)(=O)CC2
active: growth inhibition [1] 98% | growth inhibition [4] 98%
inactive: inhibition [2] 10% | inhibition [3] -1% | outcome [5] | outcome [6] | outcome [7] | outcome [8]

CN1CCN(Cc2nc(-c3ccc4c(Nc5ccc(Oc6ccccc6)cc5)ccnc4c3)cs2)CC1
active: growth inhibition [1] 99% | growth inhibition [4] 100%
inactive: inhibition [2] 15% | inhibition [3] 0% | outcome [5] | outcome [6] | outcome [7] | outcome [8]

CC1(C)N=C(N)N=C(N)C1c1ccc(Cl)c(Cl)c1 (centres undefined)
active: growth inhibition [4] 95%
inactive: growth inhibition [1] 0% | inhibition [2] 47% | inhibition [3] -6% | outcome [5] | outcome [6] | outcome [7] | outcome [8]

COc1cc(NC(=O)/C=C/c2cccc3ccoc23)ccc1OCCN(C(C)C)C(C)C
inactive: growth inhibition [1] 5% | inhibition [2] 22% | inhibition [3] 2% | outcome [5] | outcome [6] | outcome [7] | outcome [8]
active: growth inhibition [4] 90%

Cc1cc(NCCC(=O)NCCOc2ccccc2)nc(NCc2ccccc2C)n1
inactive: growth inhibition [1] 29% | inhibition [2] 17% | inhibition [3] 0% | outcome [5] | outcome [6] | outcome [7] | outcome [8]
active: growth inhibition [4] 92%

O=C(Nc1cccc(-c2ccc(-c3nc4ccccc4[nH]3)s2)c1)c1ccncc1
active: inhibition [2] 67% | growth inhibition [4] 92%
inactive: growth inhibition [1] 29% | inhibition [3] -9% | outcome [5] | outcome [6] | outcome [7] | outcome [8]

O=C(c1cc(-c2cccs2)[nH]n1)N1CCN(S(=O)(=O)c2ccc(Br)cc2)CC1
active: growth inhibition [1] 95% | growth inhibition [4] 93%
inactive: inhibition [2] -6% | inhibition [3] 3% | outcome [5] | outcome [6] | outcome [7] | outcome [8]

Nc1ncc(-c2ccsc2)c2ccc(-c3ccc4cn[nH]c4c3)cc12
active: growth inhibition [4] 95%
inactive: growth inhibition [1] 41% | inhibition [2] 18% | inhibition [3] 6% | outcome [5] | outcome [6] | outcome [7] | outcome [8]

Cc1cc(N[C@@H](Cc2ccccc2)C(=O)NCCc2ccccc2)nc(NCc2ccccc2C)n1
inactive: inhibition [2] 37% | inhibition [3] -2% | outcome [5] | outcome [6] | outcome [7] | outcome [8]
active: growth inhibition [1] 85% | growth inhibition [4] 99%

CCCCCN1C(=O)C(c2ccccc2)(c2ccccc2)N=C1N
active: growth inhibition [1] 68% | growth inhibition [4] 97%
inactive: inhibition [2] 18% | inhibition [3] -1% | outcome [5] | outcome [6] | outcome [7] | outcome [8]

COc1ccc2c(OC)ccc(CNCCCCCCNCc3ccc(OC)c4ccc(OC)cc34)c2c1
active: growth inhibition [1] 98% | inhibition [2] 100% | growth inhibition [4] 102%
inactive: inhibition [3] -3% | outcome [5] | outcome [6] | outcome [7] | outcome [8]

Cc1ccc(C(=O)NCC2CCN(c3ccc(C(F)(F)F)cc3NC(=O)c3ccco3)CC2)cn1
active: growth inhibition [1] 73% | growth inhibition [4] 91%
inactive: inhibition [2] 9% | inhibition [3] 0% | outcome [5] | outcome [6] | outcome [7] | outcome [8]

Cc1cccc2[nH]c(-c3ccc(-c4cccc(CNCCc5ccncc5)c4)cc3)nc12
inactive: inhibition [2] 28% | inhibition [3] 2% | outcome [5] | outcome [6] | outcome [7] | outcome [8]
active: growth inhibition [1] 95% | growth inhibition [4] 101%

C=CCc1ccc(C2CCN(CCCCNC(=O)c3ccc(NC(=O)c4ccc(Cl)cc4)cc3)CC2)cc1
inactive: inhibition [2] 27% | inhibition [3] -5% | outcome [5] | outcome [6] | outcome [7] | outcome [8]
active: growth inhibition [1] 97% | growth inhibition [4] 101%

O=C(NOCCCCOc1ccc(Cl)c(Cl)c1)c1ccccc1
active: growth inhibition [4] 98%
inactive: growth inhibition [1] 1% | inhibition [2] 2% | inhibition [3] 3% | outcome [5] | outcome [6] | outcome [7] | outcome [8]

O=C(Nc1ccc(C(F)(F)F)cc1)NC1CCN(CCCCCNC(=O)[C@@H]2C[C@H]2c2ccc(Cl)c(Cl)c2)CC1
inactive: growth inhibition [1] 45% | inhibition [2] 41% | inhibition [3] -7% | outcome [5] | outcome [6] | outcome [7] | outcome [8]
active: growth inhibition [4] 101%

CCC(=O)Nc1cc(=O)[nH]c2nc(-c3ccc(Cl)cc3)nn12
inactive: inhibition [2] 3% | inhibition [3] -11% | outcome [5] | outcome [6] | outcome [7] | outcome [8]
active: growth inhibition [1] 62% | growth inhibition [4] 84%

c1ccc(-c2cccnn2)cc1
inactive: growth inhibition [1] 6% | inhibition [2] -7% | inhibition [3] 0% | outcome [5] | outcome [6] | outcome [7] | outcome [8]
active: growth inhibition [4] 98%

CCCCCNc1nc2nc(N)nc(N)c2nc1-c1ccccc1
inactive: growth inhibition [1] -4% | inhibition [2] 9% | inhibition [3] -2% | outcome [5] | outcome [6] | outcome [7] | outcome [8]
active: growth inhibition [4] 91%

NC(N)=Nc1ccc(Cc2ccc(N=C(N)N)cc2)cc1
inactive: inhibition [2] 35% | inhibition [3] -1% | outcome [5] | outcome [6] | outcome [7] | outcome [8]
active: growth inhibition [1] 94% | growth inhibition [4] 93%

CCCOc1ccccc1C(=O)Nc1nonc1-c1ccc(OCC)c(OCC)c1
inactive: inhibition [2] 46% | inhibition [3] -4% | outcome [5] | outcome [6] | outcome [7] | outcome [8]
active: growth inhibition [1] 89% | growth inhibition [4] 99%

CC(Oc1ccc(Cl)cc1)C(=O)Nc1cc(C(F)(F)F)ccc1-n1cncn1 (centres undefined)
active: growth inhibition [1] 98% | growth inhibition [4] 99%
inactive: inhibition [2] -2% | inhibition [3] 2% | outcome [5] | outcome [6] | outcome [7] | outcome [8]

O=C(Nc1ccc(Cn2nc(Cl)c(N3CCCNCC3)cc2=O)cc1)c1ccc(-c2ccccc2)cc1
inactive: growth inhibition [1] 35% | inhibition [3] 0% | outcome [5] | outcome [6] | outcome [7] | outcome [8]
active: inhibition [2] 93% | growth inhibition [4] 87%

Cc1cccc2[nH]c(-c3ccc(-c4cccc(NC(=O)CCc5cnc[nH]5)c4)s3)nc12
inactive: inhibition [2] 2% | inhibition [3] -4% | outcome [5] | outcome [6] | outcome [7] | outcome [8]
active: growth inhibition [1] 70% | growth inhibition [4] 94%

C=CCOC(=O)N1CCC(CNCc2cccc(-c3ccc(-c4nc5c(C)cccc5[nH]4)s3)c2)C1 (centres undefined)
active: growth inhibition [1] 82% | growth inhibition [4] 101%
inactive: inhibition [2] 11% | inhibition [3] -6% | outcome [5] | outcome [6] | outcome [7] | outcome [8]

CN1CCC(N(Cc2ccc(N3CCN(Cc4c[nH]c5ccc(Cl)cc45)CC3)nc2)C2CC2)CC1
inactive: inhibition [3] -2% | outcome [5] | outcome [6] | outcome [7] | outcome [8]
active: growth inhibition [1] 76% | inhibition [2] 96% | growth inhibition [4] 100%

Cc1cc(-c2cccc3c(NC(=O)N4CCc5cc6nccc(N7CCN8CCC[C@H]8C7)c6cc54)cccc23)cc(C)n1
active: growth inhibition [1] 100% | growth inhibition [4] 101%
inactive: inhibition [2] 12% | inhibition [3] 6% | outcome [5] | outcome [6] | outcome [7] | outcome [8]

Cc1cccc2[nH]c(-c3ccc(-c4ccc(NC(=O)Nc5cccc(C#N)c5)cc4)cc3)nc12
inactive: inhibition [2] 28% | inhibition [3] 6% | outcome [5] | outcome [6] | outcome [7] | outcome [8]
active: growth inhibition [1] 100% | growth inhibition [4] 101%

C=C(C)CSc1nc2c(c(=O)n1CCc1ccccc1)C1(CCCC1)Cc1ccccc1-2
inactive: inhibition [2] 14% | inhibition [3] -5% | outcome [5] | outcome [6] | outcome [7] | outcome [8]
active: growth inhibition [1] 80% | growth inhibition [4] 101%

COc1ccc(-c2csc3ncnc(Cl)c23)cc1
active: growth inhibition [1] 97% | growth inhibition [4] 96%
inactive: inhibition [2] -15% | inhibition [3] 5% | outcome [5] | outcome [6] | outcome [7] | outcome [8]

COc1ccc2nccc([C@@H](O)CN3CCC(NCc4ccc5scnc5c4)CC3)c2c1
active: growth inhibition [1] 93% | growth inhibition [4] 101%
inactive: inhibition [2] 17% | inhibition [3] -1% | outcome [5] | outcome [6] | outcome [7] | outcome [8]

CC(C)(C)c1cc(NC2CC2)nc(-c2ccccn2)n1
active: growth inhibition [1] 79% | growth inhibition [4] 94%
inactive: inhibition [2] 7% | inhibition [3] -7% | outcome [5] | outcome [6] | outcome [7] | outcome [8]

Cc1cccc2[nH]c(-c3ccc(-c4cccc(CNCCN(C)C)c4)cc3)nc12
active: growth inhibition [1] 98% | growth inhibition [4] 102%
inactive: inhibition [2] 6% | inhibition [3] 0% | outcome [5] | outcome [6] | outcome [7] | outcome [8]

Clc1cc(Nc2ccnc3ccc(Br)cc23)ccc1Oc1ccc(Cl)c2ccccc12
inactive: inhibition [2] 6% | inhibition [3] 3% | outcome [5] | outcome [6] | outcome [7] | outcome [8]
active: growth inhibition [1] 86% | growth inhibition [4] 99%

O=[N+]([O-])c1cccc(CNCC2CCN(CC3CCCCC3)CC2)c1
inactive: growth inhibition [1] 14% | inhibition [2] 11% | inhibition [3] 2% | outcome [5] | outcome [6] | outcome [7] | outcome [8]
active: growth inhibition [4] 90%

O=C(NCc1ccco1)c1ccc(S(=O)(=O)c2ccc(Cl)cc2)cc1
inactive: inhibition [2] 6% | inhibition [3] -3% | outcome [5] | outcome [6] | outcome [7] | outcome [8]
active: growth inhibition [1] 95% | growth inhibition [4] 97%
